Bioassay records as filed in PubChem BioAssay.
hcDAF12 agonist: H. contortus DAF-12 nuclear receptor activators, primary screen, cell-based, luminescence, HEK293, lit1-tk-luc reporter. HEK293 hcDAF-12 lit1-tk-luc reporter; 0% DMSO, 100% Δ7-dafachronic acid. activation, % at 6.8 µM. 1.4% of 370,000 active;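 active means activation above the mean of all tested compounds plus 3 SD, cut at about 5.5% in these data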
DAX1 inh-1: DAX1 (NR0B1) inhibitors on StAR promoter, primary screen, cell-based, luminescence, SF-1 (NR5A1), full-length DAX-1 | HEK293T StAR-luciferase reporter, SF-1/DAX-1 repression relief | inhibition, % at 6.8 µM | 1.1% of 370,000 active;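 active means inhibition above the mean over all tested compounds plus 3 SD, cut at about 3.6% in these data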;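 further: higher inhibition means more luminescence from relief of DAX-1 repression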
hgDAF12 agonist: H. glycines DAF-12 receptor agonists, primary screen, cell-based, luminescence, HEK293, GAL4 fusion, UAS-luciferase; HEK293 GAL4-hgDAF12 UAS-luciferase reporter, agonist luminescence; normalized to butyrate control; activation, % at 6.8 µM; 1.8% of 370,000 active;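 active means activation above a cutoff set at the mean of all screened compounds plus 3 SD, cut at about 10% in these data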
ssDAF12 agonist: S. stercoralis DAF-12 nuclear receptor activators, primary screen, cell-based, luminescence, HEK293, GRIP1 co-expression, lit1-tk-luc. activation, % at 6.8 µM. AID 652126, 2013. 1% of 370,000 active. Nuclear hormone receptor DAF-12 (Strongyloides stercoralis). HEK293 ssDAF-12/GRIP1 lit1-tk-luc reporter; % of 3 µM dafachronic acid response;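 active means activation above the mean over all tested compounds plus 3 SD, cut at about 0.9% in these data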
DAX1 inh-2: DAX1 (NR0B1) inhibitors, primary screen, cell-based, HEK293, Gal4-DAX1, luciferase luminescence. Nuclear receptor subfamily 0 group B member 1 (Homo sapiens), P51843. HEK293 Gal4-DAX1 luciferase reporter. inhibition, % at 6.75 µM. 0.99% of 340,000 active;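 active means inhibition above the mean over all tested compounds plus 3 SD, cut at about 4.2% in these data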;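 further: inhibition shows as a rise in luminescence from relieved DAX1 repression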
DAX1 inh confirm: DAX1 (NR0B1) inhibitors relieving SF-1 repression, confirmation, cell-based, luminescence, HEK293T, full-length DAX-1, SF-1 activated StAR promoter. HEK293T StAR-promoter luciferase reporter, SF-1/DAX-1 repression. shares compounds with DAX1 inh-1. AID 652134, 2013. inhibition, % at 6.8 µM. 87% of 2,400 active;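 active means inhibition above the average of every tested compound plus 3 SD, cut at about 3.8% in these data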
Target sequence (P51843 whole entry, looked up): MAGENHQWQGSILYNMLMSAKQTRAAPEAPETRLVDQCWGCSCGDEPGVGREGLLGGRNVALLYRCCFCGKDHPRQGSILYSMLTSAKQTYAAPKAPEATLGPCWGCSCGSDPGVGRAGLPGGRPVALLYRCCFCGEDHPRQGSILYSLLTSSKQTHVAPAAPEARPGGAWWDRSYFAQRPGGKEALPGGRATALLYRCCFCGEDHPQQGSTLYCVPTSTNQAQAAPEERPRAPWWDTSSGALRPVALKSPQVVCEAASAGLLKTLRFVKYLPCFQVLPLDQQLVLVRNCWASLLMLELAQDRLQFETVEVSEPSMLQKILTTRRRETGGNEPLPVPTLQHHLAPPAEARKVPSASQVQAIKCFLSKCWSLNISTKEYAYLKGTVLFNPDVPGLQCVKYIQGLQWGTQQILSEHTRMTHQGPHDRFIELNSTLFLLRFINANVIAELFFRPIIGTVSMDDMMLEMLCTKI
SF1 mutant ctr: StAR reporter signal changes without DAX1, counter-screen for DAX1 inhibitor project, cell-based, luminescence, AF-2 mutant SF-1, transactivation; shares compounds with DAX1 inh-1; HEK293 StAR-luciferase, SF-1 AF2 mutant; inhibition, % at 6.8 µM; 78% of 2,400 active;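 active means inhibition above the mean of all tested compounds plus 3 SD, cut at about 3% in these data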
Numbers stand for hits; - = inactive; . = not tested or not shown. Rows were chosen to be rich in hits. Some 4.1% of all compounds tested hit in one or more screens of this group.

SMILES	hcDAF12 agonist	DAX1 inh-1	hgDAF12 agonist	ssDAF12 agonist	DAX1 inh-2	DAX1 inh confirm	SF1 mutant ctr
CCc1ccc(NC(=O)C(=O)c2ccccc2NC(C)=O)cc1	-	9.1	-	-	-	12	7.0
CCN(C(=O)CSc1ncccn1)c1c(N)n(Cc2ccccc2)c(=O)[nH]c1=O	-	4.7	-	-	-	-	-
CCN1C(=O)/C(=C/C=C2/SCCN2C)SC1=S	5.8	4.7	-	-	-	11	5.6
O=C(Nc1cnn(Cc2ccc(Cl)cc2)c1)c1cnccn1	-	-	-	-	-	.	.
O=C(c1ccc(F)cc1)n1ccc(-c2cnc(-c3ccccc3)s2)n1	5.9	5.0	13	0.9	-	13	5.5
COc1cccc(NC(=O)C(=O)N/N=C(\C)CC(=O)Nc2ccc(NC(C)=O)cc2)c1	-	5.8	12.5	-	-	5.9	5.8
O=C(Nc1ccc(NC(=O)C2CC2)cc1)c1cccs1	-	7.1	-	-	-	8.3	5.3
Cc1cccc(C(=O)NNC(=O)C2CCCCC2)c1O	-	4.6	-	-	-	-	-
CSc1ccc(CC(=O)N2CCC(n3nccc3NC(=O)C3CC3)CC2)cc1	-	6.0	12	-	-	-	-
O=S1(=O)c2c(cccc2N2CC[C@@H](O)C2)O[C@@H]2CCN1C2	-	-	-	-	.	.	.
O=C(Nc1ccccc1F)c1ccc(C(=O)c2ccccc2)cc1	-	4.7	12	-	-	7.0	4.4
CC(=O)N1CCN(C(=O)CNC(=O)c2ccc(Br)o2)CC1	-	-	-	-	-	.	.
CCc1nnc(NC(=O)CSc2nc3c(cc2C#N)CCC3)s1	-	-	-	-	-	.	.
Cc1ccc(C(=O)CNc2ccc(C)c(Cl)c2)cc1	-	-	-	-	-	.	.
CSc1ccc(C2C(C(=O)c3ccco3)=C(O)C(=O)N2c2nnc(SC)s2)cc1 (stereo unspecified)	-	6.4	12	-	-	-	3.1
COCC1CCCCN1C(=O)c1ccc(OC2CCN(Cc3ccccn3)CC2)cc1 (stereo unspecified)	-	-	-	-	-	.	.
CC(=O)C1=CCC(c2ccccc2)N(S(=O)(=O)c2ccc(Cl)cc2)C1 (stereo unspecified)	-	-	-	-	.	.	.
CC(=O)N1CCN(C(=O)c2cc3c(s2)CCCC3)CC1	-	4.6	-	-	-	-	-
c1ccc(-c2ncc3ccccn23)cc1	-	-	-	-	-	.	.
COc1ccc2ccccc2c1C=NNC(=O)CN1CCN(Cc2ccccc2)CC1	-	-	-	-	.	.	.
COc1cc(OC)c(C(=O)O/N=C(\N)c2ccc(C)cc2)cc1OC	-	-	-	-	-	.	.
CC(C)(C)n1cnc2cc(NC(=O)c3cccs3)ccc21	-	5.6	-	-	-	8.6	5.9
Cc1c(C(=O)OCC(=O)NCc2ccco2)oc2ccccc12	-	4.5	-	-	-	-	-
CC(C)Oc1ccc(S(=O)(=O)N2CCCCC2)cc1NC(=O)CN1C(=O)NC(C)(C2CC2)C1=O (stereo unspecified)	-	4.7	-	-	-	-	-
CNc1cc(-c2ccc(CC#N)cc2)ncn1	-	4.5	-	-	.	6.8	5.5
COc1ccc2oc(C(=O)Nc3ccc(C)cn3)c(C)c2c1	-	5.0	10.8	-	-	10.0	6.6
